GLS inhibitor: qHTS for Inhibitors of Glutaminase (GLS); Potency, µM (doses to about 45.5 µM), most hits filed as inhibitors; GLS enzymatic activity, qHTS titration; Glutaminase kidney isoform, mitochondrial (Homo sapiens), O94925; hit rate 0.21% among 410,000
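hKGA in 45 mM KH2PO4 pH 8.2, 0.02% Tween-20 with pin-transferred compounds; 1 mM L-glutamine (stock) plus glutamate oxidase/HRP/Amplex Red coupling added. Fluorescence read initially and after 30 min at RT.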
HP1b chromo inh: HTS for Inhibitors of HP1-beta Chromodomain Interactions with Methylated Histone Tails; AlphaScreen HP1-beta / biotin-H3K9me3 peptide binding; hit rate 0.56% among 390,000; Chromobox protein homolog 1 (Homo sapiens), P83916; Potency, µM (top dose mostly 114 µM), usual class: inhibitors; note: nearly all actives have a fitted effect of over 70% in size
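AlphaScreen: HP1-beta (50 nM) preformed 30 min with biotin-H3(1-18)K9me3 peptide (50 nM) in PBS pH 7.4, 0.01% Tween-20. Compound added for 30 min at RT, then streptavidin donor/nickel chelate acceptor beads (10 ug/mL) for 30 min.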
JMJD2A Tudor inh: qHTS Assay for Inhibitors of JMJD2A-Tudor Domain; Lysine-specific demethylase 4A (Homo sapiens), O75164; AlphaScreen JMJD2A-Tudor / H3K4me3 peptide binding; Potency, µM (highest dose often 114 µM), actives largely listed as inhibitors; hit rate 4.4% among 390,000; note: nearly all actives have a fitted effect of over 50% in size
BAZ2B inh: qHTS Assay for Inhibitors of BAZ2B; Potency, µM (doses to about 114 µM), actives largely listed as inhibitors; Bromodomain adjacent to zinc finger domain protein 2B (Homo sapiens), Q9UIF8; hit rate 4.4% among 360,000; AID 504333, 2011; AlphaScreen BAZ2B-H3K14Ac peptide displacement; note: nearly all actives have a fitted effect of over 60% in size
Target sequence (Q9UIF8 whole entry, looked up, the tested form may be a part): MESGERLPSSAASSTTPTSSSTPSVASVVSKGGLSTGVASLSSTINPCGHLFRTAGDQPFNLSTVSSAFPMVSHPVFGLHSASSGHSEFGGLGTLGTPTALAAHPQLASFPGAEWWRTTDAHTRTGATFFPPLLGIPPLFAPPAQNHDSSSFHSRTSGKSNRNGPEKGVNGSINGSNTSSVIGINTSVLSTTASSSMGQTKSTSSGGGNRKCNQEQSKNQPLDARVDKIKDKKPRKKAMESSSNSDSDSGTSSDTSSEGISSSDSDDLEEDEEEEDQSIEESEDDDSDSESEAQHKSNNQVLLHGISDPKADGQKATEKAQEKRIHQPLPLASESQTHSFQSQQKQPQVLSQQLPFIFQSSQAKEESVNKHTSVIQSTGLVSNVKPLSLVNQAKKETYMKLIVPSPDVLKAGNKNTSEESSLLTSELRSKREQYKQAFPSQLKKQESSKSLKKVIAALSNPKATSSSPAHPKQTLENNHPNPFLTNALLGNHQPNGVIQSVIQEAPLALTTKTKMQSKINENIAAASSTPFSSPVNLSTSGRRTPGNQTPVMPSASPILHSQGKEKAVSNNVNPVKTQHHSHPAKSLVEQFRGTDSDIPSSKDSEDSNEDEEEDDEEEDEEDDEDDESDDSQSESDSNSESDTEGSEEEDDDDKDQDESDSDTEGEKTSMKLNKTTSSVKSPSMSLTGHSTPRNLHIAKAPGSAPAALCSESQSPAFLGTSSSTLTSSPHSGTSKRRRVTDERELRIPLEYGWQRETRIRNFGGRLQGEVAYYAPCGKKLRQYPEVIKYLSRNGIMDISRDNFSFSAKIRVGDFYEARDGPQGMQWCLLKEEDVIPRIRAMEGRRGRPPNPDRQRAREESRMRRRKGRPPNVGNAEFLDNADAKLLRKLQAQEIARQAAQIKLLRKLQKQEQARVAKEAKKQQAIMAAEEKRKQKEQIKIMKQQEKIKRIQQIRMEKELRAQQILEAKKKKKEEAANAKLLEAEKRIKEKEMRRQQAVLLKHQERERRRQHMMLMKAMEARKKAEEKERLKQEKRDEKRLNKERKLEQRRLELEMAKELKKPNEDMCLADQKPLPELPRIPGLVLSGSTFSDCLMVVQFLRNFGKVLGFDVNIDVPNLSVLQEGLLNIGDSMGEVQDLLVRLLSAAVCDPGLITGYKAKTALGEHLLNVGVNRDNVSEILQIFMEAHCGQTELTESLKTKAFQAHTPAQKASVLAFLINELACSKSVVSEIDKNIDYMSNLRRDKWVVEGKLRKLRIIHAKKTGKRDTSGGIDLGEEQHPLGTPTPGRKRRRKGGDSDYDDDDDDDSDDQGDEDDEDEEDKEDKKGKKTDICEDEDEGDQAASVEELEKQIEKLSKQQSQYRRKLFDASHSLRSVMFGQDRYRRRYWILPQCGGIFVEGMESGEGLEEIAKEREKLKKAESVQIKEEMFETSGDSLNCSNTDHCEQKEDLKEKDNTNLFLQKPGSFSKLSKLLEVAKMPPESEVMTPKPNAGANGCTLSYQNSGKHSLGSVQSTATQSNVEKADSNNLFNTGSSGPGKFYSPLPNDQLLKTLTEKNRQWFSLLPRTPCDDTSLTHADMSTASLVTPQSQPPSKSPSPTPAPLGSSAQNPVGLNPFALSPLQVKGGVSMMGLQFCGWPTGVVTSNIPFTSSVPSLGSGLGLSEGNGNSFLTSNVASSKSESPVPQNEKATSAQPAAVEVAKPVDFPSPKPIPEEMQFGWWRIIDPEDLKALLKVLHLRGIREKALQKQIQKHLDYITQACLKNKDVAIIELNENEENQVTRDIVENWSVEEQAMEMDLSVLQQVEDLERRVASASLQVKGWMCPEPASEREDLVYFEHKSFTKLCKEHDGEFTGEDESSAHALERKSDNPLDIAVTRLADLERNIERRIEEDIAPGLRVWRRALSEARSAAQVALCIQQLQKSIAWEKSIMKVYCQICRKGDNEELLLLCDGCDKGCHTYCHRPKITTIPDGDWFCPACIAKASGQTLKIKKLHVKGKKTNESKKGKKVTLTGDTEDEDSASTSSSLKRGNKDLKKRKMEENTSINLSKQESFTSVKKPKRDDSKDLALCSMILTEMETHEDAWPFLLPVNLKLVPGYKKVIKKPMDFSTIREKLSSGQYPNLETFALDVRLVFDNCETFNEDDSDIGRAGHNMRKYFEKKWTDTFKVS
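AlphaScreen displacement of biotin-H3(5-23)K14Ac peptide (50 nM final) from BAZ2B (50 nM final) in PBS pH 7.4, 0.01% Tween-20; complex preformed 30 min RT, then compounds (top 110 uM) 30 min RT, beads 20 min dark.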
G9a inh: qHTS Assay for Inhibitors of Histone Lysine Methyltransferase G9a; Histone-lysine N-methyltransferase EHMT2 (Homo sapiens), Q96KQ7; hit rate 8.8% among 350,000; Potency, µM (highest dose often 102 µM), usual class: inhibitors; AID 504332, 2011; G9a H3K9 monomethylation, AlphaScreen, 2 h; note: nearly all actives have a fitted effect of over 75% in size
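Compounds were preincubated with 20 nM G9a for 15 min, after which biotinylated H3K9 peptide (500 nM) and SAM (20 uM) started a 2 h room-temperature reaction. Monomethylated product was quantified by antibody-based AlphaScreen chemiluminescence.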
Each line names hits and unclear results; the compound was inactive in the other large screens; ! = repeats disagree. This is a sample that favours compounds with a hit; in the whole collection about 10% have one here. Calls come from the whole dose curve; as a rule, active = well fitted curve in the direction sought with a large enough effect; inconclusive = small, poorly fitted or top-dose-only effect, or another doubt; inactive = no such curve, though single readings can be large; an effect the other way counts as inactive or inconclusive.

CCOC(=O)c1c2c(n(C)c1C)C(=O)C(=O)c1ccc(Br)cc1-2	none (no result: BAZ2B inh, G9a inh)
CN1CCN(C(=O)OC2CC3CC2[C@H]2CCCCN2C3=O)CC1 (stereo not given in full)	none (no result: HP1b chromo inh, JMJD2A Tudor inh, BAZ2B inh, G9a inh)
COc1cccc(-c2nnc(SCC(=O)NCc3ccc4c(c3)OCO4)n2Cc2ccco2)c1	BAZ2B inh inconclusive, G9a inh 45µM
O=C(CSC1=N/C(=C/c2ccco2)C(=O)N1c1ccc(OC(F)F)cc1)NC1CCS(=O)(=O)C1 (stereo not given)	JMJD2A Tudor inh inconclusive, BAZ2B inh 50µM, G9a inh 45µM
CN(C)/N=C/C=C1\CCC/C(=C/c2cccs2)C1=O	JMJD2A Tudor inh inconclusive, BAZ2B inh inconclusive
Cc1cccc(NC(=O)CN2C(=O)N/C(=C/c3cc(C)n(C)c3C)C2=O)c1	BAZ2B inh inconclusive, G9a inh 56µM
CS(=O)(=O)c1ccc(N)c(SSc2cc(S(C)(=O)=O)ccc2N)c1	GLS inhibitor 10µM, HP1b chromo inh inconclusive, JMJD2A Tudor inh 1.4µM, BAZ2B inh 35µM, G9a inh inconclusive
CCOc1ccc(N(CC(=O)NCc2ccccc2)C(=O)CCC(=O)Nc2nccs2)cc1	none
COCCN(CCOC)c1ncc(Cl)c(C(=O)c2c(C)cc3ccccn23)n1	G9a inh 40µM
O=C1c2cccc3cccc(c23)C(=O)N1CCCc1n[nH]c(=S)n1-c1ccccc1	GLS inhibitor 4µM, JMJD2A Tudor inh 13µM, G9a inh 4µM
COc1cc(C(=S)N(C)C)ccc1O	HP1b chromo inh inconclusive, G9a inh 6.3µM
CN1\C(=C/C=C/C=C/C=[N+](C)C)C(C)(C)c2ccccc21	HP1b chromo inh inconclusive, JMJD2A Tudor inh 50.1µM, BAZ2B inh 11.2µM, G9a inh 11.2µM
COc1ccc2[nH]c(C)c(CCN3C(=O)C4CC=CCC4C3=O)c2c1 (stereo not given)	JMJD2A Tudor inh 25µM, BAZ2B inh inconclusive, G9a inh inconclusive
CCc1ccc(C(=O)COC(=O)CCc2nc3ccccc3c(=O)[nH]2)cc1	none
O=c1c2ccccc2nc(-c2ccc(Cl)cc2)n1CCCCOc1ccc(F)cc1	none
CCCCNC(=O)CSc1ccc(S(=O)(=O)N2CCOCC2)cn1	none
CN(C)Cc1c(O)ccc2c3c(c(=O)oc12)CCCCC3	none
CCc1ccc(N(C(=O)c2csnn2)C(C(=O)NC(C)(C)C)c2ccncc2)cc1 (stereo not given)	none (no result: G9a inh)
CCc1nnc(NS(=O)(=O)c2ccc(N)cc2)s1	none
O=C(O)CCc1ccc(-c2cccs2)n1CCC(=O)O	BAZ2B inh inconclusive, G9a inh 20µM
COC(=O)c1c(NC(=O)CSc2nnc(-c3ccco3)n2C)sc(C)c1C	HP1b chromo inh inconclusive, JMJD2A Tudor inh 79µM
CC(C)c1ccc(S(=O)(=O)N2CCN(C(=O)[C@@H]3CCCN3C(=O)c3cccs3)CC2)cc1	G9a inh 45µM
COc1ccc(Cl)cc1NC(=O)CSc1sc2c(O)cc(=O)[nH]c2c1C#N	G9a inh inconclusive
CC1CC(C)CN(C(=O)c2ccc(NS(=O)(=O)c3ccc4[nH]c(=O)[nH]c4c3)cc2)C1 (stereo not given)	G9a inh 50µM
CCn1ccnc1CN(C)Cc1cn(-c2cc(C)ccc2C)nc1-c1ccccc1	JMJD2A Tudor inh inconclusive, BAZ2B inh inconclusive, G9a inh 50µM
Cc1ccc(C)c(SCC(=O)Nc2cc(C)nn2-c2ccc(F)cc2)c1	G9a inh 11µM (no result: GLS inhibitor, HP1b chromo inh, JMJD2A Tudor inh)
CCN(CC)c1ccc(NC(=O)C2CC(=O)N(Cc3ccccc3)C2)cc1 (stereo not given)	HP1b chromo inh inconclusive, JMJD2A Tudor inh 56µM, BAZ2B inh 45µM, G9a inh 11µM
COCCCNC(=O)c1cc(-c2cccnc2)nc2ccc(S(=O)(=O)N3CCC(C)CC3)cc12	none
Cc1ccc(C2C(C#N)=C(N)Oc3n[nH]c(-c4cccs4)c32)s1 (stereo not given)	BAZ2B inh inconclusive, G9a inh 50µM
Cc1cc(C=C2C(=O)c3ccccc3C2=O)c(C)n1-c1ccccc1	none
COc1cc(C(=S)N2CCOCC2)ccc1OC(=O)c1cccc(C)c1	JMJD2A Tudor inh inconclusive, BAZ2B inh inconclusive, G9a inh 22.4µM
COc1ccc(CCNc2nc(-c3ccncc3)cs2)cc1OC	none (no result: G9a inh)
Cc1cc(C(=O)O)ccc1-c1ccc(CO)o1	G9a inh inconclusive
C/C(=N\NC(=S)NCCc1ccccc1)c1ccc(C)cc1	JMJD2A Tudor inh inconclusive, BAZ2B inh inconclusive
C=CCNC(=S)Nc1cc(C)ccn1	G9a inh 1.6µM
c1cnc(N2CCN(Cc3ccc4c(c3)OCO4)CC2)nc1	none
Clc1ccc(C2Nc3cccc4cccc(c34)N2)c(Cl)c1	HP1b chromo inh inconclusive, JMJD2A Tudor inh 35µM (no result: BAZ2B inh, G9a inh)
COc1c(C(=O)NC(=S)Nc2nnn(C)n2)cc2ccccc2c1Br	none (no result: G9a inh)
COc1cccc(-n2c(=O)c3ccccc3n3c(=S)[nH]nc23)c1	GLS inhibitor inconclusive, JMJD2A Tudor inh 11µM, G9a inh 1.6µM
Cc1ccc(NS(=O)(=O)c2cc(C(=O)NCc3ccncc3)ccc2C)cc1	none
OCC1CCCN(Cc2ccc(-c3ccccc3)cc2)C1 (stereo not given)	HP1b chromo inh inconclusive, JMJD2A Tudor inh 2.24µM, BAZ2B inh inconclusive (no result: G9a inh)
COCCNCCOc1ccccc1-c1ccccc1	HP1b chromo inh inconclusive, JMJD2A Tudor inh 14.1µM, BAZ2B inh inconclusive, G9a inh 10µM
O=C(CSc1nnc(-c2ccc(F)cc2)c2ccccc12)NCC1CCCO1 (stereo not given)	BAZ2B inh inconclusive, G9a inh inconclusive
Cn1c(=O)c2c(nc3n2CC(O)CN3c2ccc(O)cc2)n(C)c1=O (stereo not given)	GLS inhibitor inconclusive, G9a inh 79.4µM
O=C(c1ccco1)N1CCN(Cc2ccc(F)cc2Cl)CC1	none
Cc1ccc(C)c(NC(=O)CN2C(=O)C3(SCC(=O)N3c3ccc(C)c(C)c3)c3ccccc32)c1 (stereo not given)	none
COCCCNC(=O)CN1C(=O)/C(=C\c2ccc(C)cc2)Sc2ccccc21	none
CC(NC(=O)NCCCn1ccnc1)(C(F)(F)F)C(F)(F)F	none
Cc1ccc(NS(=O)(=O)c2ccc3[nH]c4c(c3c2)CCCC4)cc1N(C)C	HP1b chromo inh inconclusive, JMJD2A Tudor inh 35µM, BAZ2B inh 32µM, G9a inh inconclusive
COc1ccc(C2C(C#N)=C(N)Oc3cc(C)n(Cc4ccco4)c(=O)c32)cc1 (stereo not given)	G9a inh 25.1µM
COc1ccc(N2CCN(C(=O)c3ccccc3N(C)S(=O)(=O)c3ccc(C)cc3)CC2)cc1	JMJD2A Tudor inh inconclusive, BAZ2B inh 40µM, G9a inh inconclusive
O=C(NCCCn1ccnc1)c1cccc(S(=O)(=O)Nc2ccc(F)cc2)c1	none
CN(CP(=O)(O)CN(C)S(C)(=O)=O)S(C)(=O)=O	JMJD2A Tudor inh 50µM, BAZ2B inh 89µM
O=C(CSc1ccc(-c2ccco2)nn1)N1CCCC1	G9a inh inconclusive
Cc1nc2n(n1)C(c1ccccc1)C1=C(CC(c3ccco3)CC1=O)N2 (stereo not given)	G9a inh 44.7µM
Cc1ccc(NC(=S)NNC(=O)Cn2nc(C(F)F)cc2C(F)F)cc1	G9a inh inconclusive
NS(=O)(=O)c1ccc(CCNC(=O)CNCCc2ccccc2)cc1	HP1b chromo inh inconclusive, JMJD2A Tudor inh 25µM, BAZ2B inh 50µM, G9a inh 50µM
